# Measurements from PubChem BioAssay (NCATS).
# Results filed as inconclusive are left out. Entries that show only a call come without a potency. The source made the active and inactive calls. Calls come from the whole dose curve; as a rule, active = well fitted cell-killing curve with a large enough effect; inconclusive = small, poorly fitted or top-dose-only effect, or effect the other way; inactive = flat fitted curve, though single readings scatter.
# Test system: JEG-3
# Experiment: Primary qHTS to identify gynecologic anti-cancer compounds using libraries of approved drugs and bioactive compounds (AID 1345084); note: nearly all actives have a fitted effect of over 55% in size
# Details: Gynecologic cancer cell panel viability, ATPlite luminescence, 48 h; series mostly up to 57.5 µM
# Procedure, shortened: (§1)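 Five-point cytotoxicity, 48 h drug exposure at 37 C, 5% CO2, on cells seeded 16 h beforehand. ATP content read by ATPlite luminescence.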
# Potency is the fitted concentration of half-maximal effect.
row,SMILES,Potency
1,CCN1CCN(Cc2ccc(-c3cc4c(NC(C)c5ccccc5)ncnc4[nH]3)cc2)CC1 (stereo not given),inactive
2,CC(C)[C@@H](C)/C=C/[C@@H](C)[C@H]1CC[C@H]2C3=CC=C4C[C@@H](O)CC[C@]4(C)C3=CC[C@]12C,inactive
3,Cc1[nH]c(/C=C2\C(=O)Nc3ccc(F)cc32)c(C)c1C(=O)NC[C@H](O)CN1CCOCC1,inactive
4,CCN(CCCOc1ccc2c(Nc3cc(CC(=O)Nc4cccc(F)c4)[nH]n3)ncnc2c1)CCOP(=O)(O)O,inactive
5,O=C1c2c(O[C@@H]3O[C@H](CO)[C@@H](O)[C@H](O)[C@H]3O)cc(O)cc2OC1(O)Cc1ccc(O)cc1 (stereo not given in full),inactive
6,CCCCn1c(-c2ccccc2)nc(-c2ccccc2)c1CN(Cc1ccc2c(c1)OCO2)Cc1ccc2c(c1)OCO2,inactive
7,Cc1ccc(C2(COC(=O)C(C)C)CO2)c(OC(=O)C(C)C)c1 (stereo not given),inactive
8,CCC(C)n1cc(C)c2c(C(=O)NCc3c(C)cc(C)[nH]c3=O)cc(-c3ccc(N4CCNCC4)nc3)cc21 (stereo not given),inactive
9,COc1cc2ncnc(Oc3cccc(NC(=O)Nc4cc(C(C)(C)C(F)(F)F)on4)c3)c2cc1OC,inactive
10,Nc1ncnc2c1ncn2[C@@H]1O[C@H](CO)C[C@H]1O,inactive
11,O=[N+]([O-])c1ccc(-[n+]2nc(-c3ccccc3)nn2-c2ccc(I)cc2)cc1,inactive
12,O=C(NC(NC(=S)Nc1ccc(F)c([N+](=O)[O-])c1)C(Cl)(Cl)Cl)C(c1ccccc1)c1ccccc1 (stereo not given),inactive
13,Cc1ccc(C(=O)N2CCN(c3ccc([N+](=O)[O-])cc3)CC2)cc1Cl,inactive
14,C=C1/C(=C/C=C2\CCC[C@]3(C)[C@@H]([C@H](C)/C=C/C(=O)C4CC4)CC[C@@H]23)C[C@@H](O)C[C@@H]1O,inactive

# Test system: OV90
# Experiment: as above
# Details: Gynecologic cancer cell panel viability, ATPlite luminescence, 48 h; series mostly up to 57.5 µM
# Procedure, shortened: as §1
row,SMILES,Potency
1,O=C(NNc1ccccc1)c1ccncc1,inactive
2,CC1OC2OC3C(OCC(O)C3O)OC(=O)C34CCC(C)(C)CC3C3=CCC5C6(C)CC(O)C(OC7OC(CO)C(O)C(O)C7OC7OCC(OC(=O)CC(C)(O)CC(=O)OC1C(OC1OCC(O)C(O)C1O)C2O)C(O)C7O)C(C)(CO)C6CCC5(C)C3(C)CC4O (stereo not given),10 µM (active)
3,COc1cc(O)c(C(=O)CCc2ccc(O)cc2)c(O[C@@H]2O[C@H](CO)[C@@H](O)[C@H](O)[C@H]2O)c1,inactive
4,COc1ccc(Cl)cc1[C@@]1(F)C(=O)Nc2cc(C(F)(F)F)ccc21,inactive
5,CN(CCCNC(=O)c1ccc2nc3c(c(Cl)c2c1)CCCC3)Cc1ccccc1,inactive
6,Cc1ccc2c(Nc3ccc(Cl)cc3)nccc2c1Nc1ncccc1-c1ncnc2nc[nH]c12,5.01 µM (active)
7,O=C(NCc1ccc(Oc2ccccc2)cc1)c1nc(-c2cc(Br)c(O)c(Br)c2)no1,inactive
8,CCN(CC)c1ccc(C(=C2C=CC(=[N+](CC)CC)C=C2)c2cc(S(=O)(=O)O)ccc2S(=O)(=O)[O-])cc1,12.6 µM (active)
9,O=C(Nc1ccc(F)cc1)N1CCc2ccccc2C1c1ccc(C(F)(F)F)cc1 (stereo not given),inactive
10,CC(C)(C)c1ccc(-c2nc3ccccc3[nH]2)cc1,1.41 µM (active)
11,C=C(C)C(=O)OC1[C@@H]2C(=C)C(=O)O[C@@H]2C[C@@H](C)[C@@H]2C=CC(=O)[C@@]12C (stereo not given in full),inactive
12,COc1cc2ncnc(Nc3ccc(Oc4ccccc4)cc3)c2cc1OC,inactive
13,CC1CCC2C(=CCC(O)C2(C)C)C1(C)Cc1c(O)cc(CO)c(C=O)c1O (stereo not given),inactive
14,CC1(C)CC23[C@@H]4CC(=O)[C@@H]2COC(=O)[C@@H]3CC[C@H]41,inactive
15,CN1CCN(C(=O)c2ccc(Nc3nccc(-c4cccs4)n3)cc2Cl)CC1,inactive
16,CC(C)[C@@H](C)/C=C/[C@@H](C)[C@H]1CC[C@H]2C3=CC=C4C[C@@H](O)CC[C@]4(C)C3=CC[C@]12C,inactive
17,OCC(Cc1ccccc1)Nc1nc(Oc2ccc3c(c2)CCC3)nc2c1ncn2Cc1ccc(-c2ccccc2)cc1 (stereo not given),inactive
18,Cc1[nH]c(/C=C2\C(=O)Nc3ccc(F)cc32)c(C)c1C(=O)NC[C@H](O)CN1CCOCC1,inactive
19,CCN(CCCOc1ccc2c(Nc3cc(CC(=O)Nc4cccc(F)c4)[nH]n3)ncnc2c1)CCOP(=O)(O)O,inactive
20,O=C1c2c(O[C@@H]3O[C@H](CO)[C@@H](O)[C@H](O)[C@H]3O)cc(O)cc2OC1(O)Cc1ccc(O)cc1 (stereo not given in full),inactive
21,CCCCn1c(-c2ccccc2)nc(-c2ccccc2)c1CN(Cc1ccc2c(c1)OCO2)Cc1ccc2c(c1)OCO2,inactive
